Reference: PubChem BioAssay (NCATS)
Inconclusive results are not listed. Calls of active or inactive are those of the source. Calls come from the whole dose curve; as a rule, active = well fitted cell-killing curve with a large enough effect; inconclusive = small, poorly fitted or top-dose-only effect, or effect the other way; inactive = flat fitted curve, though single readings scatter.

Assays:
Test in all cases: Primary qHTS to identify gynecologic anti-cancer compounds using libraries of approved drugs and bioactive compounds (AID 1345084); note: nearly all actives have a fitted effect of over 55% in size
Conditions in all cases: Gynecologic cancer cell panel viability, ATPlite luminescence, 48 h; series mostly up to 57.5 µM
PA-1 = system: PA-1
Procedure, shortened: (§1)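 Cells, 1,000 per well, were allowed to settle for 16 h at 37 C before compound addition. Five concentrations were tested for 48 h, and viability was read by ATPlite luminescence after 15 min at room temperature.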

SKOV3 = system: SKOV3
Procedure, shortened: as §1

Tov-21-G = system: Tov-21-G
Procedure, shortened: as §1

Tov112D = system: Tov112D
Procedure, shortened: as §1

Measured: Potency

CCC[C@H](N[C@H]1CCc2cc(F)cc(F)c2C1)C(=O)Nc1cn(C(C)(C)CNCC(C)(C)C)cn1
inactive: all assays above

CC(C)c1ccc(NC(=O)Cn2cnc3c2c(=O)n(C)c(=O)n3C)cc1
inactive: all assays above

Cc1nc(N2CCN(C(=O)c3ccco3)CC2)c2c3c(sc2n1)CCCC3
inactive: all assays above

CNC(=O)c1ccc2c(c1)CCO[C@H]2CCN1CCN(c2ccc(OC)cc2)CC1
inactive: all assays above

COc1cc2c(cc1OCCCN1CCCC1)N=C(N)C21CCC1
inactive: all assays above

CCN1CCC[C@@H]1CNC(=O)c1ccc2c(c1)NC(=O)c1cccc(C)c1S2
inactive: all assays above

N#Cc1cccc(C(=O)Nc2cc(-c3ccccc3)nn2-c2ccccc2)c1
inactive: all assays above

CCCCOC(=O)NS(=O)(=O)c1sc(CC(C)C)cc1-c1ccc(Cn2ccnc2)cc1
inactive: all assays above

C/C=C(\C)C(=O)OC1C=C(C)CC(OC(=O)c2ccc(O)cc2)C2C1(C)CCC2(O)C(C)C (centres undefined)
inactive: all assays above

O=C1Cc2c([nH]c3ccc(Br)cc23)-c2ncccc2N1
inactive: all assays above

Cc1cccc(N2CCN(C(=O)c3cc(S(=O)(=O)N(C)C)ccc3N3CCCC3)CC2)c1C
inactive: all assays above
